Most compounds without a hit are left out; they make up all but 15% or so of the library.
RORg inh: blocks mouse ROR gamma transcriptional activity | P51450 | Drosophila S2 Gal4-RORgamma UAS-luciferase reporter, 20 h | Potency, µM (top dose mostly 53.6 µM), for the others: top-dose activity change, negative = inhibition, actives largely listed as inhibitors | 5.4% of 310,000 active; note: nearly all actives have a fitted effect of over 60% in size
Target sequence (P51450 whole entry, looked up, the tested form may be a part): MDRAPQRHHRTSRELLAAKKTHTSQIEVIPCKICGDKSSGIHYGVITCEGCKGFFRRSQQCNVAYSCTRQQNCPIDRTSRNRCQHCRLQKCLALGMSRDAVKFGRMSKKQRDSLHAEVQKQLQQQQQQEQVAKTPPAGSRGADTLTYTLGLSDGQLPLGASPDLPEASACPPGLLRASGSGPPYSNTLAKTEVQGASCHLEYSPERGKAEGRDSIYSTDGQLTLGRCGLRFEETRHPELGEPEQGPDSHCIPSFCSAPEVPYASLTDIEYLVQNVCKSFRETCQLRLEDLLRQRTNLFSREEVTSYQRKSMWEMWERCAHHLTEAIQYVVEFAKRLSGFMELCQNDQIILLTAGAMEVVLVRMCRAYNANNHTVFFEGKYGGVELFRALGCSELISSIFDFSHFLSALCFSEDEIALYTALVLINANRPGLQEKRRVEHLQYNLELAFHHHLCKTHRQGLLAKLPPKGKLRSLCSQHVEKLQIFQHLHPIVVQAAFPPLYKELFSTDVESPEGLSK
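ROR gamma transcriptional activity was tracked as Gal4-UAS luciferase output in stably transfected Drosophila Schneider cells, with compound added 1 hr before 700 uM copper sulfate induction and a 20 hr ambient-temperature incubation.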
TDP1 cell CPT: growth inhibition of DT40 Tdp1-/-;hTDP1 cells with camptothecin (screen for TDP1 inhibitors). Potency, µM (top dose mostly 46.2 µM), without a hit: at the highest dose activity change, negative = growth inhibition, hits mostly inhibitors. chicken DT40 Tdp1-/-;hTDP1 cells + 20 nM CPT, ATP luminescence, 48 h. AID 686979. 12% of 420,000 active; note: nearly all actives have a fitted effect of over 55% in size
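Cell growth measured by CellTiter-Glo luminescence after a minimum 48 h, 37 C compound exposure with 20 nM CPT in Tdp1-knockout DT40 cells stably expressing hTDP1, seeded 400/well; qHTS titration format.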
ELG1 repair inh: inhibitors of ELG1-dependent DNA repair in HEK293T cells; HEK293T ELG1-luciferase reporter, luminescence, 16 h; DNA damage induced by 5-fluorouridine; Potency, µM (doses to about 46.1 µM), inactives show top-dose activity change, negative = inhibition, usual class: inhibitors; 2.3% of 330,000 active; AID 504467; note: nearly all actives have a fitted effect of over 55% in size
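5-Fluorouridine DNA damage + compound/DMSO, 2,000 cells/well, 16 h, 37 °C/5% CO2. ONE-Glo, 30 min RT, luminescence. Readout = decrease in reporter signal.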
12-LOX inh: ALOX12 (human) lipoxygenase inhibition. Potency, µM (titrated, usually from 108 µM), inactives show at the top dose activity change, negative = inhibition, usual class: inhibitors. P18054. AID 1671190. 1.1% of 580,000 active. purified 12hLO, xylenol orange hydroperoxide absorbance
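Purified human 12hLO (150 nM final) in 25 mM Hepes, 0.01% Triton X-100, pH 7.0 was preincubated 15 min at room temperature with compound. Then 40 uM arachidonic acid was added, 30 min. Hydroperoxide was read by Fe-XO absorbance ratio 573/405 nm.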
TDP1 cell noCPT: qHTS for Inhibitors of human tyrosyl-DNA phosphodiesterase 1 (TDP1): qHTS in cells in absence of CPT | DT40 Tdp1-/- hTDP1 cells, no CPT, ATP luminescence, 48 h | 15% of 420,000 active | Potency, µM (top dose mostly 46.2 µM), without a hit: top-dose activity change, negative = growth inhibition, hits mostly inhibitors; note: nearly all actives have a fitted effect of over 55% in size
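Stably hTDP1-transfected Tdp1-null chicken DT40 cells were treated with library compounds minus camptothecin and grown for at least 48 hr at 37 °C, after which cellular ATP was quantified by luminescence.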
VP16 counter: counter-screen for ROR gamma inhibitors: Gal4-VP16 reporter; Drosophila S2 Gal4-VP16 UAS-luciferase, luminescence, 20 h; Potency, µM (top dose mostly 53.6 µM), inactives show top-dose activity, negative = inhibition, most hits filed as inhibitors; 3.5% of 310,000 active;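 note: Gal4-VP16 expression switched on by copper sulfate through the metallothionein promoter; nearly all actives have a fitted effect of over 50% in size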
The depositor's hits bear a star; ? = inconclusive; / = not tested or not shown; ! = not confirmed by another sample; [ ] = remark or other dose. Calls come from the whole dose curve; as a rule, active = well fitted curve in the direction sought with a large enough effect; inconclusive = small, poorly fitted or top-dose-only effect, or another doubt; inactive = no such curve, though single readings can be large; an effect the other way counts as inactive or inconclusive. % is set by controls: 0 for no effect and ±100 for the full control effect; potency is the fitted concentration of half-maximal effect.

SMILES	RORg inh	TDP1 cell CPT	ELG1 repair inh	12-LOX inh	TDP1 cell noCPT	VP16 counter
O=C(CCCCC(=O)N1CCN(c2ccccc2)CC1)N1CCN(c2ccccc2)CC1	-6%	/	-2%	/	/	0%
O=C(Nc1nc2ccccc2n1CCN1CCOCC1)c1cccc([N+](=O)[O-])c1	/	/	/	10%[57.4 µM]	/	/
CC(=O)N(C1CC1)C1CCOC2(CCN(C(=O)c3nccc4ccccc34)CC2)C1 (configuration not stated)	/	/	/	-12%	/	/
COc1ccc(OC)c(NC(=O)CCN2CCN(c3ccccc3F)CC2)c1	4%	29µM*	?	-13%	13µM*	-10%
COc1ccc(Cc2n[nH]c(=S)n2NC(=O)Nc2ccc(Cl)c(Cl)c2)cc1	-10%	10µM*	12%	?	7.3µM*	-3%
COc1cccc(C(=O)N2c3cc(C)ccc3C(C)(c3ccccc3)CC2(C)C)c1 (configuration not stated)	/	?	/	-11%	15µM*	/
Cc1cc(C)c2cccnc2c1O	/	1.3µM*	/	/	1.1µM*	/
O=C(c1cccc(OC2CN(Cc3cccc(F)c3)C2)c1)N1CCOCC1	/	/	/	10%	/	/
COc1ccc(Cn2c(=O)[nH]c3cc(C(=O)N4CCN(c5ccc(C(C)=O)cc5)CC4)ccc3c2=O)cc1	44%	?	?	-24%	15µM*	-13%
COc1ccc(CNC(=O)CSc2n[nH]c(-c3ccc(OC)cc3)n2)cc1	/	9.2µM*	/	-10%	13µM*	/
CCOc1cc(C(=O)NC(=S)Nc2cccnc2)cc(OCC)c1OCC	13µM*	?	?	-18%	23µM*	?
O=C(Nc1ccccc1Cl)c1cc(C2CCCCN2S(=O)(=O)c2ccc(F)cc2F)on1 (configuration not stated)	/	16µM*	/	0%	21µM*	/
Cn1c(Cl)nc2ccccc21	-14%	6%	?	-11%	0%	2%
CCCOc1ccc(C(=O)N2CCC(c3nc4ccccc4s3)CC2)cc1	/	-11%	/	-27%	?	/
Cc1cc(C(=O)CSc2nnnn2C)c(C)n1-c1ccc2c(c1)OCCO2	51%	?	?	?	?	-15%
Cc1ccc(NC(=O)Cc2nnc(SCC(=O)NC34CC5CC(CC(C5)C3)C4)n2C)c(C)c1	/	/	/	-13%	/	/
CC1CCCN1c1ncnc2c1CN(c1cccnc1)C(=O)CN2C (configuration not stated)	/	/	/	42%[176 µM]	/	/
O=C(NCC(c1ccco1)N1CCCC1)c1cccc(S(=O)(=O)N2CCCCC2)c1 (configuration not stated)	/	?	/	4%	?	/
CCOc1ccc(CCNC(=O)c2noc(C)c2Cn2nc(C)cc2C)cc1OCC	/	/	/	6%	/	/
COc1ccc(OCC(O)Cn2c(Nc3ccccc3)nc3c2c(=O)n(C)c(=O)n3C)cc1 (configuration not stated)	-5%	1%	?	?	-14%	?
Cc1cc(C)n2nc(CC#N)c(C#N)c2n1	-3%	14%	20%	-3%	-13%	3%
Clc1ccc(-c2nnnn2-c2ccc(Cl)cc2)cc1	2%	-9%	-31%	?	-24%	-15%
Cc1ccc(C(C(=O)NC2CCCCC2)N(C(=O)c2cnccn2)c2cccs2)cc1 (configuration not stated)	/	/	/	-15%	/	/
CC(C)C[C@@H](CN1CCCC1CN1C(=S)NC[C@@H]1Cc1ccc(O)cc1)N1C[C@H](Cc2ccccc2)N(CCc2ccccc2)C1=S (some centres not stated)	/	?	/	-48%	15µM*	/
COc1ccc(NC2=NC(=S)N(c3ccc(C)cc3)C23CCCCC3)cc1	0.56µM*	?	-4%	-9%	?	-6%
SMILES	RORg inh	TDP1 cell CPT	ELG1 repair inh	12-LOX inh	TDP1 cell noCPT	VP16 counter
COc1cccc(/C=N/n2c(C3CCCCC3)n[nH]c2=S)c1O	10µM*	1%	1%	20µM*	14%	13µM*
CC(C)Cc1ccc(C(C)C(=O)Nc2ccccc2O)cc1 (configuration not stated)	-25%	8.2µM*	5.8µM*	?	8.2µM*	?
Cc1cccc(-n2c(-c3csc(C(C)C)c3)n[nH]c2=S)c1	1.6µM*	-1%	1%	?	-2%	?
CCCNC(=O)c1onc(CSc2cccc(OC)c2)c1C(=O)NCCC	6%	-23%	10%	-31%	-23%	10%
C#Cc1ccc2c(c1)COc1c3ccccc3nn1-2	/	10µM*	/	1%	?	/
Cc1cc(C(=O)Nc2ccc(Br)cn2)no1	/	/	/	6%	/	/
COC(=O)C1=C(C(=O)OC)[C@]2([C@@H]3C/C=C\CN[C@@H](Cc4ccccc4)C(=O)N3Cc3ccccc3)C=C[C@H]1O2	/	25µM*	/	/	?	/
O=C(Cc1ccc(Br)cc1)NCc1ccccc1	8%	2.9µM*	?	43%	2.1µM*	-7%
Cc1ccc(-c2csc(N(CCCN3CCOCC3)C(=O)c3ccco3)n2)cc1	-1%	?	?	?	21µM*	-13%
CCOc1ccc(OCC)c(Nc2cc(C)nc3nc(C)nn23)c1	-30%	18µM*	-6%	?	?	-10%
Cc1nnc(SCc2ccccc2Cl)c2cc3sccc3n12	/	?	/	-25%	?	/
O=C(CNc1cccc2ccccc12)N/N=C/c1ccc(C(=O)O)cc1	17%	-5%	9%	3%	-2%	1%
O=C(NCc1ccccc1)c1c(Cl)nc(Cl)c(Cl)c1Cl	-29%	?	?	0%	18µM*	20%
CCS(=O)(=O)N(C1CC1)C1CCOC2(CCN(C(=O)c3cccc(F)c3)CC2)C1 (configuration not stated)	/	/	/	47%	/	/
COc1cccc(CN2C(=O)N(c3ccc(C)cc3)C(=O)C2CC(=O)Nc2cc(OC)cc(OC)c2)c1 (configuration not stated)	/	13µM*	/	-22%	7.3µM*	/
O=C(NCC(c1cccnc1)N1CCc2ccccc21)c1cccc(Br)c1 (configuration not stated)	/	?	/	-16%	13µM*	/
